Test results reported in PubChem BioAssay AID463173 (ICCB-Longwood Screening Facility, Harvard Medical School, 2010).
Out of some 52,000 compounds screened, about 4,300 (8.3%) were called active. Cut-off read from the data, not from the text of the source: active = survival mostly below about 52% (no sharp cut-off); inactive = mostly above about 56%. What follows is part of a selection rich in actives, with near analogues and random picks from the rest.

The molecules below were run on DeltatarO mutant (assay: growth inhibition of S. aureus wild type versus tarO mutant, primary screen, teichoic acid synthesis inhibitors, RN4220, OD600 (AID 463173)). Conditions: OD600, 18 h, stronger effect = lower value, screened at 18.75 µg/mL (by protocol).
With `Cc1nn(CC(=O)Nc2ccccc2F)c(=O)c2c(C)n(-c3ccc(Cl)cc3)nc12` the survival was 102% (inactive). In the case of `Cc1nc2ccccn2c(=O)c1NC(=O)c1ccc(C(F)(F)F)cc1`, the survival is reported as 0% (active). `O=C1c2[nH]nc(-c3ccccc3O)c2C(c2cccc(OCc3ccccc3)c2)N1CCCO` (stereo not drawn) was tested, and the survival was 56% (active). `Cc1ccc(Nc2c(C(C)C)c(C)c(C#N)c3nc4ccccc4n23)cc1` was tested, and the survival was 62% (inactive). For `Cc1ccccc1CN1c2ccccc2-c2nc(SCC(=O)NCCc3ccccc3)ncc2S1(=O)=O`, the survival was 66% (inactive). For `O=C(CSc1cn(CCNC(=O)c2c(F)cccc2F)c2ccccc12)Nc1ccc(F)cc1`, the survival was 128% (inactive). For `Cc1ccc(C)c(-c2ccc(=O)n(Cc3c(F)cccc3Cl)n2)c1`, the survival was 81% (inactive). For `COc1ccc(Nc2cc(C(=O)NCc3ccccc3OC)c3ccccc3n2)cc1`, the survival was -5% (active). With `CCOC(=O)c1cnc(NCc2ccc(Cl)cc2)c2ccccc12` the survival was 91% (inactive). `O=C(O)CSc1nc2ccc(Cl)cc2[nH]1` was tested, and the survival was 84% (inactive). In the case of `CCN(CCCNC(=O)c1cc2cc3ccc(C)cc3nc2s1)c1ccccc1`, the survival is reported as 126% (inactive). In the case of `CC(C)c1cc(C(=O)NC(C)c2ccccc2)no1` (stereo not drawn), the survival is reported as 50% (inactive). For `CCCCN(CC)CCNC(=O)Cn1cnc2sc(C)c(S(=O)(=O)N3CCC(C)CC3)c2c1=O`, the survival was 69% (inactive). In the case of `CCC(=O)Oc1c(Sc2ccc(Cl)cc2)c(C)nn1-c1ccccc1`, the survival is reported as 13% (active). `Cc1nn(CC(=O)NCc2ccco2)c(=O)c2nn(-c3ccccc3)c(C)c12` was tested, and the survival was 92% (inactive). For `Cc1ccc(NC(=O)COc2ccc3oc4c(c3c2)CCCC4)cc1C`, the survival was 70% (inactive). With `Cc1ccc(C(=O)NCc2ccccc2)cc1NC(=O)c1nsc2ccccc12` the survival was 84% (inactive). With `CCOC(=O)C1CCN(C(=O)Cn2ncc3c4ccccc4n(Cc4ccccc4F)c3c2=O)CC1` the survival was 84% (inactive). In the case of `Cc1cccc(N2CCN(S(=O)(=O)c3ccc4oc(=O)c5ncn(C)c5c4c3)CC2C)c1` (stereo not drawn), the survival is reported as 77% (inactive). With `CCOc1ccc(CCNC(=O)c2cccc(-n3c(C)nc4cccnc43)c2)cc1` the survival was 90% (inactive). `CC(C)(C)OC(=O)N1CCC(c2c(C(=O)N3CCN(c4ccccc4F)CC3)cnn2C(C)(C)C)CC1` was tested, and the survival was 68% (inactive). With `Cc1ccc(-n2nc(C)c3c(C(=O)Nc4ccc(C)cc4Cl)cc(C)nc32)cc1` the survival was 63% (inactive). For `COc1ccc(-c2nc3ccccc3n2Cc2ccc(C(C)C)cc2)cc1`, the survival was 4% (active). In the case of `Cc1cc(O)c(C(c2ccccc2Cl)N2CCCCC2)c(=O)n1Cc1ccco1` (stereo not drawn), the survival is reported as 76% (inactive). `O=C1CN(C(=O)COc2ccc(Cl)cc2)C(c2ccc(F)cc2)c2cc(Br)ccc2N1` (stereo not drawn) was tested, and the survival was 36% (active). With `CCc1cc2c(cc3c(=O)n(CC(=O)NC4CCC(C)CC4)ncn32)s1` (stereo not drawn) the survival was 91% (inactive). For `O=S(=O)(Nc1ccccn1)c1cccs1`, the survival was 83% (inactive). With `Cc1cc(=O)n(Cc2ccccc2)c(=O)n1Cc1ccccc1` the survival was 89% (inactive). `Cc1ccc(-n2nc(CO)c(C(=O)NCCc3ccccc3)n2)cc1C` was tested, and the survival was 111% (inactive). For `CCCc1cc(=O)oc2cc(C)c3c(C(C)(C)C)coc3c12`, the survival was 88% (inactive). For `Cc1cccn2c(=O)c(C(=O)NCc3ccc(F)cc3)c(O)nc12`, the survival was 119% (inactive). `CCN(C(=O)c1ccco1)c1nnc(Cn2nnc3ccccc32)s1` was tested, and the survival was 91% (inactive). With `CCn1c(NCc2ccccc2)nc2ccccc21` the survival was 95% (inactive). With `CCOC(=O)c1cc(S(=O)(=O)N2CCN(c3cccc(OC)c3)CC2)[nH]n1` the survival was 108% (inactive). With `O=C(O)CCCNC1C=CS(=O)(=O)C1` (stereo not drawn) the survival was 91% (inactive). `Fc1ccc(C(NCCc2ccccc2)c2nnc(-c3ccccc3Cl)o2)cc1` (stereo not drawn) was tested, and the survival was 104% (inactive). In the case of `CCN1CCOC(=O)C1CC(=O)Nc1ccc(C(C)=O)cc1` (stereo not drawn), the survival is reported as 59% (inactive). `CCn1nc(C)c(CCN(C)C(=O)Nc2ccc(C)c(Cl)c2)c1C` was tested, and the survival was 88% (inactive). With `COC(=O)c1ccc(NC(=O)CN(C)S(=O)(=O)c2ccc3c(c2)CCCC(=O)N3)cc1` the survival was 79% (inactive). With `CCOc1ccc(CNC(=O)c2ccc3[nH]c(C)c(C)c3c2)cc1OC` the survival was 67% (inactive). In the case of `CCOc1ccc(NC(=O)CCS(=O)(=O)c2ccc(Br)s2)cc1`, the survival is reported as 82% (inactive). `COc1ccc(N2CCN(C(=O)CSc3nnc4c(C)cc5cc6c(cc5n34)OCCO6)CC2)cc1` was tested, and the survival was 86% (inactive). In the case of `Cc1ccc(C2=Nc3ccccc3N(CC(=O)NCc3ccc(Cl)cc3)C(=O)C2)cc1C`, the survival is reported as 55% (inactive). `CCc1ccc(NC(=O)c2cc(=O)c3ccc(C)c(C)c3o2)cc1` was tested, and the survival was 91% (inactive). For `CC(=O)c1cccc(NS(=O)(=O)c2cc3c(cc2C)N(C(C)=O)CCO3)c1`, the survival was 95% (inactive). In the case of `CCS(=O)(=O)c1ncc(N(Cc2ccco2)Cc2sccc2C)c(C(=O)Nc2ccc(C)cc2C)n1`, the survival is reported as 53% (active). With `O=C(Cc1ccccc1)Nc1cc(-c2nc3cc(Cl)ccc3o2)ccc1Cl` the survival was 68% (inactive). For `Cc1cccc(NC(=O)c2sc(-n3nc(C)c(CCC(C)C)c3C)nc2C)c1C`, the survival was 62% (inactive). With `CC(C)c1ccc(CNc2nc(-c3ccco3)nn2C(=O)c2ccc([N+](=O)[O-])cc2)cc1` the survival was 79% (inactive). For `O=S(=O)(Nc1ccc(F)c(Cl)c1)c1ccc(Br)s1`, the survival was 10% (active). With `Cc1cc2oc3c(c(=O)c2cc1C)C1(C(=O)N(C)c2ccccc21)N(CCO)C3=O` (stereo not drawn) the survival was 55% (inactive). With `CCOc1ccc(OCC)c(NC(=O)C(NS(=O)(=O)c2cccs2)c2ccccc2)c1` (stereo not drawn) the survival was 66% (inactive). With `COc1ccc(-c2nc3cc(C)ccn3c2NC(=O)c2cccc(F)c2)cc1` the survival was 53% (active). For `COc1cccc(-c2cn3c(n2)sc2cc(C(=O)NCCCc4ccccc4)ccc23)c1`, the survival was 54% (inactive). `Clc1ccc(CCNc2nc3ccccc3c3nc(-c4ccccc4)nn23)cc1` was tested, and the survival was 29% (active). `Cc1cc(C(=O)Nc2ccccc2C(=O)O)c(C)o1` was tested, and the survival was 66% (inactive). `CCOC(=O)c1c(NC(=O)COc2cccc(C(F)(F)F)c2)sc2c1CCC(C)C2` (stereo not drawn) was tested, and the survival was 68% (inactive). In the case of `CCCC(=O)Nc1nnc(SCc2cc(=O)c3ccc(C)cc3[nH]2)s1`, the survival is reported as 122% (inactive). `O=C(Cn1c(=O)sc2ccccc21)Nc1cccc(Cl)c1` was tested, and the survival was 83% (inactive). With `COC(=O)c1cc2sccc2n1Cc1ccc(F)cc1Cl` the survival was 65% (inactive). For `Cc1cccc(NC(=O)c2c(NC(=O)C(F)(F)F)sc3c2CCCCC3)c1`, the survival was -3% (active). In the case of `Cc1cccc(N2CC(c3nc4ccccc4n3CCC3CCCCC3)CC2=O)c1` (stereo not drawn), the survival is reported as 31% (active). `CCN(CCCNC(=O)CSc1cc(=O)n(CC)c2ccccc12)c1cccc(C)c1` was tested, and the survival was 38% (active). In the case of `COC(=O)C(NC(=O)CC(C)C)(Nc1nc2c(s1)CCCC2)C(F)(F)F` (stereo not drawn), the survival is reported as 120% (inactive). In the case of `Cc1ccccc1Nc1c(-c2cccs2)nc2cccc(C)n12`, the survival is reported as 63% (inactive). In the case of `COc1ccc(NC(=O)c2ccc3c(c2)CCN3S(=O)(=O)c2ccccc2)cc1`, the survival is reported as 92% (inactive). In the case of `OCCN(CCO)CC(O)Cn1c2ccc(Br)cc2c2cc(Br)ccc21` (stereo not drawn), the survival is reported as 2% (active). `O=C(NCC(c1cccnc1)N1CCN(Cc2ccccc2)CC1)C(=O)Nc1cccc(Cl)c1` (stereo not drawn) was tested, and the survival was 77% (inactive). In the case of `O=C(Cc1ccccc1)NC1CC(=O)N(c2ccccc2)C1` (stereo not drawn), the survival is reported as 87% (inactive). In the case of `CCOC(=O)c1c(C)[nH]c(CCC(=O)NCCCN2CCN(c3ccccc3F)CC2)c1C`, the survival is reported as 83% (inactive). In the case of `CCOc1ccccc1NC(=O)c1c(C)cc(C)nc1SCC(=O)c1cccc(OC)c1`, the survival is reported as 40% (active). For `CC(=O)c1cccc(NC(=O)c2ccc3c(c2)CCN3S(=O)(=O)c2ccccc2)c1`, the survival was 44% (active). In the case of `CCOC(=O)c1c(NC(=O)Cc2coc3cc(C)ccc23)sc2c1CCCC2`, the survival is reported as 95% (inactive). In the case of `Cc1ccc(OCC(=O)Nc2ccc(S(=O)(=O)N3CCOCC3)cc2)c(C)c1`, the survival is reported as 94% (inactive). In the case of `Cc1ccc(CNC(=O)c2ccc3c(c2)N(Cc2ccccc2Cl)C(=O)CS3)cc1`, the survival is reported as 50% (inactive). In the case of `CCOC(=O)c1c(S(=O)(=O)N2CCCC(C(=O)Nc3cccc(C)n3)C2)c(C)n(C)c1C` (stereo not drawn), the survival is reported as 87% (inactive). For `Cc1ccc2nc(-c3ccc(NC(=O)COc4ccc(Cl)c(C)c4)cc3)sc2c1`, the survival was 74% (inactive). With `CCCNC(=O)c1c(NC(=O)c2ccccc2)sc2c1CCC(C(C)(C)C)C2` (stereo not drawn) the survival was 9% (active). In the case of `CCOc1ccccc1NC(=O)Cn1c(=O)n(C(C)C)c(=O)c2oc3ccccc3c21`, the survival is reported as 109% (inactive). In the case of `Cc1ccc(-c2nc3c(cnn3-c3ccccc3)c(=O)n2-c2ccc(Cl)cc2)cc1`, the survival is reported as 44% (active). For `O=C(Nc1cccc(Br)c1)c1cc(-c2ccc3c(c2)OCCO3)on1`, the survival was 47% (inactive). `CCOc1cccc(C(=O)Nc2ccc3oc(-c4ccc(C(C)(C)C)cc4)nc3c2)c1` was tested, and the survival was 46% (active). With `COc1ccc(-c2nc3cnccn3c2NCc2ccc3c(c2)OCO3)cc1CN1CCOCC1` the survival was 88% (inactive). With `COc1ccc(NC(=O)CN2CCCN(Cc3ccc(Cl)cc3)S2(=O)=O)cc1Cl` the survival was 60% (inactive). In the case of `O=[N+]([O-])c1ccc(C(c2sc3nc(-c4ccco4)nn3c2O)N2CCN(c3cccc(Cl)c3)CC2)cc1` (stereo not drawn), the survival is reported as 47% (active). With `CCOc1ccc(NC(=O)N(C)CCc2c(C)nn(C)c2C)cc1` the survival was 74% (inactive). In the case of `Cc1cc(Nc2cccc(Cl)c2)nc2ccc(NC(=O)Cc3ccc(Cl)cc3)cc12`, the survival is reported as 105% (inactive). `CCCSc1oc(-c2cccs2)nc1S(=O)(=O)c1ccc(C)cc1` was tested, and the survival was 41% (inactive). With `Cc1c(C)n(Cc2ccccc2)c2ccc(C(=O)NC(C)c3ccccc3)cc12` (stereo not drawn) the survival was 78% (inactive). In the case of `COc1ccc(OC)c(NC(=O)N2CC3CCCN3c3ccccc32)c1` (stereo not drawn), the survival is reported as 89% (inactive). For `CCC(C)NC(=O)Cn1c(=O)cc(-c2ccccc2)c2c(C)nn(C)c21` (stereo not drawn), the survival was 70% (inactive). `CC1(c2ccc(Cl)cc2)CC(C)(C)N(C(=O)c2ccccc2)c2ccccc21` (stereo not drawn) was tested, and the survival was -4% (active). With `Cc1cccc(-n2cc(-c3ccccc3)nc2SCC(=O)Nc2ccccc2Cl)c1` the survival was 115% (inactive).
